# Measured values: the supplement of paper PMC6555819
# Tests used:
# Experiment in all cases: PBM binding z-score (relative to random genomic background probes); higher = stronger binding; sequences stand for … in GC…GCGATTGACAGCGTAGAATGAAGG
# [1] = system: PPARg:RXRa DBDmut IVT, anti-RXR (DBD mutation: RXRa K156A/R161A, NR concentration 270 nM, RXRa partner concentration 90 nM)
# In short: (§1)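 Probes were double-stranded and carried 34-nt variable regions with direct-repeat seeds, single-nucleotide variants, half-site ablations and random human genomic background sequences, printed on custom Agilent 4×180K protein-binding microarrays. Arrays were incubated 1 h with ligand-free nuclear receptor dimers in PBS pH 7.4, 2% milk, 0.02% Triton X-100, 1 mM DTT, 0.2 mg/mL BSA and 0.4 mg/ml salmon testes DNA. Antibodies against each partner (one per run) detected binding, and scanned fluorescence was regression-normalized. Binding z-scores use the random background probes as reference.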
# [2] = system: PPARg:RXRa IVT, anti-PPARg (NR concentration 270 nM, RXRa partner concentration 90 nM)
# In short: as §1
# [3] = system: PPARg DBDmut IVT, anti-PPARg (DBD mutation: PPARg1 K132A/R137A, NR concentration 270 nM)
# In short: as §1
# [4] = system: PPARg homodimer (NR concentration 180 nM)
# In short: as §1
# [5] = system: PXR:RXRa (NR concentration 270 nM, RXRa partner concentration 90 nM)
# In short: as §1
# [6] = system: PXR homodimer (NR concentration 270 nM)
# In short: as §1
# [7] = system: RARa:RXR (NR concentration 270 nM, RXRa partner concentration 90 nM)
# In short: as §1
# [8] = system: RARa homodimer (NR concentration 270 nM)
# In short: as §1
# [9] = system: RARb:RXRa (NR concentration 270 nM, RXRa partner concentration 90 nM)
# In short: as §1
# [10] = system: RARb homodimer (NR concentration 270 nM)
# In short: as §1
# [11] = system: RARg:RXRa (NR concentration 270 nM, RXRa partner concentration 90 nM)
# In short: as §1
# [12] = system: RARg homodimer (NR concentration 270 nM)
# In short: as §1
# [13] = system: RXRa DBDmut IVT, anti-RXR (DBD mutation: RXRa K156A/R161A, NR concentration 90 nM)
# In short: as §1
# [14] = system: RXRa homodimer (NR concentration 180 nM)
# In short: as §1
# [15] = system: THRa:RXRa (NR concentration 90 nM, RXRa partner concentration 90 nM)
# In short: as §1
# [16] = system: THRa homodimer (NR concentration 90 nM)
# In short: as §1
# [17] = system: VDR homodimer (NR concentration 270 nM)
# In short: as §1
Sequence,PBM binding z-score [1],PBM binding z-score [2],PBM binding z-score [3],PBM binding z-score [4],PBM binding z-score [5],PBM binding z-score [6],PBM binding z-score [7],PBM binding z-score [8],PBM binding z-score [9],PBM binding z-score [10],PBM binding z-score [11],PBM binding z-score [12],PBM binding z-score [13],PBM binding z-score [14],PBM binding z-score [15],PBM binding z-score [16],PBM binding z-score [17]
ATATGTAGCTTAGGGTCATTCAGAAAGTAGGGAA,0.587,2.1,1.21,1.78,4.04,0.915,4.2,1.36,3.24,2.97,3.71,2.73,2.16,4.87,4.07,3.15,3.71
AAATGTAGGTTAGGGTCATTCAGAAAGTAGGGAA,7.33,7.35,1.95,3.74,4.47,2.29,4.78,1.99,3.64,3.49,3.99,3.4,2.78,5.29,4.02,3.35,3.92
ATATGTAGGTTAGGGTCATTCGGAAAGTAGGGAA,6.55,6.85,4.65,3.85,4.53,1.88,4.88,2.27,3.43,3.62,4.07,3.15,2.51,5.06,4.16,3.3,4.24
CGAAGTAGGTCAAAGGACAGTGAAAGGCGACGTA,8.31,8.72,4.59,2.49,1.66,0.0557,2.53,0.312,3.93,3.05,4.15,4.75,1.19,3.67,2.1,-0.0786,0.382
ATATGTAGGTTAGGGACATTCAGAAAGTAGGGAA,6.18,5.89,1.59,0.688,0.115,0.777,0.618,1.69,1.04,1.11,0.67,1.27,0.8,0.406,2.32,1.51,0.36
CGATCTAGGTCACCAGGACAGTGAAGAGGTTGGA,8.32,8.59,0.925,1.88,1.46,-0.089,2.44,-0.0617,4.03,3.47,4.36,5.15,1.35,3.32,3.44,2.13,0.435
CGAACTAGGTCACCGGGACAGTGAAGAGGTTGGA,7.85,9.13,0.892,2.28,1.79,-0.271,3.2,0.436,4.33,3.62,4.73,5.23,1.41,3.62,3.75,1.79,0.333
CGAACTAGGTCACCAGTACAGTGAAGAGGTTGGA,8.41,8.76,1.75,2.54,1.59,-0.139,2.65,0.527,3.98,3.14,4.38,5.54,1.33,3.2,3.09,1.33,0.782
CGAACTAGGTCAAAGCACAGTGAAAGGCGACGTA,7.81,8.43,5.29,3.43,1.01,-0.325,1.71,0.149,3.8,2.34,3.89,4.07,1.58,2.66,2.37,0.0185,0.261
CAAACTAGGTCACCAGGACAGTGAAGAGGTTGGA,8.41,8.88,1.44,2.71,1.87,0.166,2.97,0.827,4.28,3.44,4.56,5.51,1.54,3.75,3.77,2,1.03
CGAACTAGGTAAAAGGACAGTGAAAGGCGACGTA,5.32,4.9,0.0504,0.371,-0.425,-0.442,-0.202,-0.518,1.09,1.17,0.486,0.964,-0.478,0.114,0.444,-0.377,-0.349
CGAACTGGGTCACCAGGACAGTGAAGAGGTTGGA,7.66,8.73,1.6,1.47,1.55,-0.358,2.52,-0.049,3.73,2.84,4.16,4.22,0.542,3.41,2.91,0.811,0.0235
ATATGTAGGTTAGGGTTATTCAGAAAGTAGGGAA,6.88,6.54,2.32,2.77,2.33,1.31,2.55,1.94,1.57,1.72,1.45,1.05,1.06,2.13,2.45,1.52,1.23
ATATGTACGTTAGGGTCATTCAGAAAGTAGGGAA,0.518,2.04,1.66,2.39,4.47,1.32,4.93,1.08,3.1,2.98,3.78,2.71,2.3,4.98,3.78,2.87,3.98
CGAACTAGGTCACAGGACAGTGAAAGGCGACGTA,8.61,8.91,3.67,2.35,1.38,-0.238,2.22,0.616,4.11,3.12,4.25,4.96,1.61,3.27,2.86,0.815,0.381
CGAACTAGGTCAAAGGACAGTGTAAGGCGACGTA,7.92,7.95,-0.12,0.849,1.19,-0.0737,2.22,0.371,3.91,3.11,4.01,4.55,1.32,3.01,2.9,0.826,0.391
